Measurements as given in the supplement of paper PMC6658780.
± gives the standard deviation of the averaged measurements.

Experiments:
[1] = system: Klebsiella pneumoniae NCTC-13439; experiment: percent growth inhibition of drug alone vs DMSO control; higher = more growth inhibition; conditions: antibiotic (0.125x MIC): none (0.1% DMSO)
[2] = system: Klebsiella pneumoniae KPC-119; experiment: percent growth inhibition of drug + antibiotic vs DMSO control; higher = more growth inhibition
[3] = system: Klebsiella pneumoniae NCTC-13439; experiment: as above; conditions: antibiotic (0.125x MIC): tigecycline; 7 µM
[4] = antibiotic (0.125x MIC): colistin, 7 µM

Question: O=C([O-])c1ccccc1-c1c2cc(Br)c(=O)cc-2oc2[c]([Hg+])c([O-])c(Br)cc12.[Na+].[Na+].[OH-] [Merbromin] was tested. Which “percent growth inhibition of drug alone” value ([1]; 7 µM) did it give?
Answer: -0.236 ± 1.4%

Question: And the “percent growth inhibition of drug alone” value ([1]; 20 µM)?
Answer: 15.7 ± 0.91%

Question: What about the percent growth inhibition ([2]; antibiotic (0.125x MIC): gentamicin, 7 µM) of the same compound?
Answer: 2.44 ± 4%

Question: And the percent growth inhibition ([2]; antibiotic (0.125x MIC): meropenem, 20 µM)?
Answer: 99.619 ± 0.036%

Question: And the percent growth inhibition [3]?
Answer: -5.98 ± 14%

Question: C[C@]12CC[C@H](O)C[C@@H]1CC[C@@H]1[C@@H]2CC[C@]2(C)C(=O)CC[C@@H]12 [Epiandrosterone] was tested. Which percent growth inhibition [2, 4] did it give?
Answer: -6.74 ± 2.2%

Question: Which percent growth inhibition [2, 4] does the source give for CCn1cc(C(=O)O)c(=O)c2cc3c(cc21)OCO3 [Oxolinic acid] here?
Answer: 37.9 ± 7.2%
